Source: PubChem BioAssay (NCATS)
Records with an inconclusive call do not appear. Activity calls are given as the source filed them. Calls come from the whole dose curve; as a rule, active = well fitted cell-killing curve with a large enough effect; inconclusive = small, poorly fitted or top-dose-only effect, or effect the other way; inactive = flat fitted curve, though single readings scatter. Where a SMILES comes first, the peptide text is derived from it. [ ]: non-standard residue; d: D form. ξ: configuration not given here. ξPhe(βξ-Me) = CC(c1ccccc1)C(N)C(=O)O; GABA = NCCCC(=O)O

system: HeLa; assay: Primary qHTS to identify gynecologic anti-cancer compounds using libraries of approved drugs and bioactive compounds (AID 1345084); details: Gynecologic cancer cell panel viability, ATPlite luminescence, 48 h; series mostly up to 57.5 µM; activity change, negative = cytotoxicity: at the top concentration; note: nearly all actives have a fitted effect of over 55% in size
Summary of the method: (§1)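 Five-point cytotoxicity, 48 h drug exposure at 37 C, 5% CO2, on cells seeded 16 h beforehand. ATP content read by ATPlite luminescence.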
% is set by controls: 0 for no effect and ±100 for the full control effect.

Row | Structure (SMILES) | activity change, negative = cytotoxicity
1 | C/C=C(\C)C(=O)O[C@@H]1CC2[C@@H](CC=C3C[C@@H](O[C@H]4C[C@H](OC)[C@H](O[C@H]5C[C@H](OC)[C@H](O[C@H]6C[C@H](OC)[C@H](O[C@H]7C[C@@H](OC)[C@H](O[C@@H]8O[C@H](CO)[C@@H](O)[C@H](O)[C@H]8O)[C@@H](C)O7)[C@@H](C)O6)[C@@H](C)O5)[C@@H](C)O4)CC[C@@]32C)[C@@]2(O)CC[C@H](C(C)=O)[C@@]12C (stereo partly drawn) | -14.4% [at 6.55 µM] (inactive)
2 | C[C@@H]1O[C@@H](O[C@H]2[C@H](OC(=O)[C@]34CCC(C)(C)C[C@H]3C3=CCC5[C@@]6(C)C[C@H](O)[C@H](O[C@@H]7O[C@H](CO[C@@H]8OC[C@H](O)[C@H](O)[C@H]8O)[C@@H](O)[C@H](O)[C@H]7O)C(C)(C)C6CC[C@@]5(C)[C@]3(C)C[C@H]4O)OC[C@@H](O)[C@@H]2O)[C@H](O)[C@H](O[C@@H]2OC[C@](O)(CO)[C@H]2O)[C@H]1O[C@@H]1OC[C@H](O)[C@H](O[C@@H]2OC[C@@H](O)[C@H](O)[C@H]2O)[C@H]1O (stereo partly drawn) | 19.1% [at 6.55 µM] (inactive)
3 | O=C(NCC(=O)N1CC[C@H](NC2CCC(O)(c3ccc(-c4ncccn4)cn3)CC2)C1)c1cccc(C(F)(F)F)c1 (stereo partly drawn) | 16.1% (inactive)
4 | CCNC(=O)CCC/C=C\C[C@@H]1[C@@H](/C=C/C(O)CCc2ccccc2)[C@@H](O)C[C@@H]1O (stereo partly drawn) | 15.4% (inactive)

system: Hek293T; assay: as above; details: Gynecologic cancer cell panel viability, ATPlite luminescence, 48 h, control line for the selectivity index; series mostly up to 57.5 µM; activity change, negative = cytotoxicity: at the top concentration
Summary of the method: as §1

Row | Structure (SMILES) | activity change, negative = cytotoxicity
5 | O=C(OCc1cccc(O)c1O[C@@H]1O[C@H](CO)[C@@H](O)[C@H](O)[C@H]1O)C1(O)C(=O)C2C=CC1C1C=CC(=O)C(O)(C(=O)OCc3cccc(O)c3O[C@@H]3O[C@H](CO)[C@@H](O)[C@H](O)[C@H]3O)C21 (stereo partly drawn) | 8.15% [at 11.6 µM] (inactive)
6 | C/C=C(\C)C(=O)O[C@H]1[C@H](O)[C@]2(COC(C)=O)[C@H](O)C[C@]3(C)C(=CCC4[C@@]5(C)CC[C@H](O[C@@H]6O[C@H](C(=O)O)[C@@H](O[C@@H]7O[C@H](CO)[C@@H](O)[C@H](O)[C@H]7O)[C@H](O)[C@H]6O[C@@H]6O[C@H](CO)[C@@H](O)[C@H](O)[C@H]6O)[C@](C)(CO)C5CC[C@]43C)[C@@H]2CC1(C)C (stereo partly drawn) | 5.9% [at 11.6 µM] (inactive)
7 | CC(=O)O[C@@H]1C[C@@]23C[C@@]24CC[C@H](OC2OC[C@@H](O)[C@H](O)[C@H]2O)C(C)(C)[C@@H]4CC[C@H]3[C@]2(C)CC3OC4(C[C@@H](C)C3[C@@]12C)OCC1(C)OC14 (stereo partly drawn) | 15.9% [at 25.3 µM] (inactive)
8 | COc1ccc2c(c1O)OC[C@H]1c3ccc(O)cc3O[C@@H]21 | -4.44% (inactive)
9 | CC1=CC(=O)C2C(C)(C)CCCC2(C)C12CCC1(COC(=O)C1)O2 (stereo not drawn) | -0.619% [at 38.5 µM] (inactive)
10 | C[C@]1(O)CC[C@@H]2C(C(=O)O)=CO[C@@H](O[C@@H]3O[C@H](COC(=O)c4ccc(O)cc4)[C@@H](O)[C@H](O)[C@H]3O)[C@@H]21 | 1.64% [at 25.3 µM] (inactive)
11 | O=C(c1ccccn1)c1cnn2c(-c3ccncc3)ccnc12 | 8.44% (inactive)
12 | C=CC1(C)C=C2C(O)CC3C(C)(C(=O)O)CCCC3(C)C2CC1 (stereo not drawn) | -0.974% [at 38.5 µM] (inactive)
13 | COC(=O)C1=CO[C@@H](O[C@@H]2O[C@H](COC(=O)/C=C/c3cc(OC)c(O)c(OC)c3)[C@@H](O)[C@H](O)[C@H]2O)[C@@H]2C(CO)=CC[C@H]12 | 6.9% [at 25.3 µM] (inactive)
14 | CC12CCC3C(C)(C)C(O)CCC3(C)C1Cc1c(oc(C(=O)O)cc1=O)O2 (stereo not drawn) | -0.076% [at 38.5 µM] (inactive)
15 | C=C(C)C(C)C1OC23CC4(CO2)C(CCC2C5(C)CCC(OC6OCC(O)C(OC7OC(CO)C(O)C(OC8OCC(O)C(O)C8O)C7O)C6OC6OC(CO)C(O)C6O)C(C)(C)C5CCC24C)C3C(C)(O)C1OC(C)=O (stereo not drawn) | 12% [at 11.6 µM] (inactive)
16 | CC(=O)Oc1cc2c(s1)CCN([C@H](C(=O)C1CC1)c1ccccc1F)C2 | 8.13% (inactive)
17 | Cc1ncc([N+](=O)[O-])n1CC(O)CN1CCOCC1 (stereo not drawn) | 13.1% (inactive)
18 | O=C(c1ccc(NS(=O)(=O)c2cccc3cccnc23)cc1)N1CCN(CC2CC2)CC1 | 3.11% (inactive)
19 | C/C(=C\CCC(C)(O)c1ccc(C)cc1)C(=O)O (stereo not drawn) | 0.795% (inactive)
20 | COc1cc(C2Oc3c(OC)cc(/C=C/C(=O)OC[C@H]4O[C@@H](OC(C)(C)C(=O)O)[C@H](O)[C@@H](O)[C@@H]4O)cc3C2CO)ccc1O (stereo partly drawn) | 8.93% [at 25.3 µM] (inactive)
21 | CC(C)CC1NC(=O)C(C(C)c2ccccc2)NC(=O)C(C(C)C)NC(=O)C(C)NC(=O)CCCNC(=O)C(Cc2c[nH]c3ccccc23)NC(=O)C(C)NC1=O (stereo not drawn) (cyclo([GABA]AV[ξPhe(βξ-Me)]LAW); configuration not given here) | -7.8% [at 25.3 µM] (inactive)
22 | C=CC1C(O[C@@H]2O[C@H](CO)[C@@H](O)[C@H](O)[C@H]2O)OC=C(C(=O)OC)C1CC(=O)O (stereo partly drawn) | 10.7% [at 25.3 µM] (inactive)
23 | CC1CCC2(NC1)OC1C(=O)C3C4CCC5CC(O[C@@H]6O[C@H](CO)[C@@H](O)[C@H](O)[C@H]6O[C@@H]6O[C@@H](C)[C@H](O)[C@@H](O)[C@H]6O)CCC5(C)C4CCC3(C)C1C2C (stereo partly drawn) | -2.72% [at 25.3 µM] (inactive)
24 | C=C(C(=O)O)C1CCC(C)C2CCC(=O)OC2(C)C1 (stereo not drawn) | 7.77% (inactive)

Row | Structure (SMILES) | activity change, negative = cytotoxicity
25 | CC1(C)C(=O)N2c3ccccc3[C@]3(CC(n4cnc5ccccc5c4=O)C(=O)O3)[C@H]2N1O (stereo partly drawn) | 7.96% [at 25.3 µM] (inactive)
26 | CC(C)c1nc(N(C)S(C)(=O)=O)nc(-c2ccc(F)cc2)c1/C=C/[C@@H](O)C[C@@H](O)CC(=O)O | -3.06% (inactive)
27 | O=C(O)Cc1nn(Cc2nc3cc(C(F)(F)F)ccc3s2)c(=O)c2nccnc12 | -3.24% (inactive)
28 | O=C(O)CCc1cc2ccoc2cc1O[C@@H]1O[C@H](CO[C@@H]2OC[C@](O)(CO)[C@H]2O)[C@@H](O)[C@H](O)[C@H]1O | 3.81% [at 25.3 µM] (inactive)
29 | COc1ccc(/C=C/C(=O)O[C@@H]2[C@@H](OC(C)=O)[C@@H](OC(C)=O)[C@H](O[C@H]3[C@@H]4C=CO[C@@H](O[C@@H]5O[C@H](CO)[C@@H](O)[C@H](O)[C@H]5O)[C@@H]4[C@@]4(CO)O[C@@H]34)O[C@H]2C)cc1O | 7.14% [at 25.3 µM] (inactive)
30 | C=CC(C)(O)CC/C=C(\C)C(=O)OC1CC2(C(=O)O)CCC3(C)C(=CCC4C5(C)CCC(OC6OC(COC7OCC(O)C(O)C7O)C(O)C(OC7OCC(O)C(O)C7O)C6OC6OC(CO)C(O)C(O)C6OC6OCC(O)C(O)C6O)C(C)(C)C5CCC43C)C2CC1(C)C (stereo not drawn) | -1.17% [at 6.55 µM] (inactive)
31 | C=C1CC2[C@]3(C)C(=C(O)C(=O)[C@@]2(C)[C@]2(C(=O)OC)C(=O)C(C)OC(=O)[C@@]12C)C(C)(C)C(=O)CC3O (stereo partly drawn) | -4.05% [at 25.3 µM] (inactive)
32 | C=C1CCC(OC(C)=O)C2(C)CC3(O)OC(=O)C(C)=C3CC12 (stereo not drawn) | 4.07% (inactive)
33 | C[C@@H]1CC[C@H]2C(C)(C)[C@H](O)[C@H](O)C[C@]2(C)[C@@]12Cc1c(O)cc3c(c1O2)CNC3=O | -4.83% [at 38.5 µM] (inactive)
34 | C[C@H]1[C@H](C)CC[C@]2(C(=O)O[C@@H]3O[C@H](CO)[C@@H](O)[C@H](O)[C@H]3O)CC[C@]3(C(=O)O)C(=CCC4[C@@]5(C)CC[C@H](O[C@@H]6O[C@H](CO)[C@@H](O)[C@H](O)[C@H]6O)C(C)(C)C5CC[C@]43C)[C@H]12 (stereo partly drawn) | 3.39% [at 11.6 µM] (inactive)
35 | C1CCN2CC3C[C@@H](CN4CCCC[C@@H]34)[C@H]2C1 | 0.624% (inactive)
36 | O=C(COc1ccc(Cl)cc1)NC1CCC(NC(=O)COc2ccc(Cl)cc2)CC1 (stereo not drawn) | 16.1% (inactive)
37 | COc1cc(C(O)C(CO)Oc2ccc(CCCO[C@@H]3O[C@@H](C)[C@H](O)[C@@H](O)[C@H]3O)cc2OC)ccc1O (stereo partly drawn) | 5.43% [at 25.3 µM] (inactive)
38 | CC(C)=CC/C=C(/C)[C@H]1CC[C@]2(C)[C@@H]1[C@H](O)CC1[C@@]3(C)CC[C@H](O)C(C)(C)[C@@H]3[C@@H](O[C@@H]3O[C@H](CO)[C@@H](O)[C@H](O)[C@H]3O[C@@H]3O[C@@H](C)[C@H](O)[C@@H](O)[C@H]3O)C[C@]12C (stereo partly drawn) | 0.417% [at 25.3 µM] (inactive)
39 | CC1CC(O)C2(C)C(C(=O)O)=CCCC2C1(C)CCc1ccoc1 (stereo not drawn) | 5.9% [at 38.5 µM] (inactive)
40 | C/C=C(\C)C(=O)O[C@@H]1CC2[C@@H](CC=C3C[C@@H](O[C@H]4C[C@H](OC)[C@H](O[C@H]5C[C@H](OC)[C@H](O[C@H]6C[C@H](OC)[C@H](O[C@H]7C[C@@H](OC)[C@H](O[C@@H]8O[C@H](CO)[C@@H](O)[C@H](O)[C@H]8O)[C@@H](C)O7)[C@@H](C)O6)[C@@H](C)O5)[C@@H](C)O4)CC[C@@]32C)[C@@]2(O)CC[C@H](C(C)=O)[C@@]12C (stereo partly drawn) | 11.8% [at 6.55 µM] (inactive)
41 | C[C@@H]1O[C@@H](O[C@H]2[C@H](OC(=O)[C@]34CCC(C)(C)C[C@H]3C3=CCC5[C@@]6(C)C[C@H](O)[C@H](O[C@@H]7O[C@H](CO[C@@H]8OC[C@H](O)[C@H](O)[C@H]8O)[C@@H](O)[C@H](O)[C@H]7O)C(C)(C)C6CC[C@@]5(C)[C@]3(C)C[C@H]4O)OC[C@@H](O)[C@@H]2O)[C@H](O)[C@H](O[C@@H]2OC[C@](O)(CO)[C@H]2O)[C@H]1O[C@@H]1OC[C@H](O)[C@H](O[C@@H]2OC[C@@H](O)[C@H](O)[C@H]2O)[C@H]1O (stereo partly drawn) | 7.42% [at 6.55 µM] (inactive)
42 | O=C(NCC(=O)N1CC[C@H](NC2CCC(O)(c3ccc(-c4ncccn4)cn3)CC2)C1)c1cccc(C(F)(F)F)c1 (stereo partly drawn) | 4.48% (inactive)
43 | CCNC(=O)CCC/C=C\C[C@@H]1[C@@H](/C=C/C(O)CCc2ccccc2)[C@@H](O)C[C@@H]1O (stereo partly drawn) | 4.68% (inactive)
